Assay outcomes as filed in PubChem BioAssay.
In the library only some 4.2% were active in any assay of this set; here they are far more common.
tim23-1 inh: growth inhibitors of tim23-1 mutant yeast. S. cerevisiae tim23-1 growth, BacTiter-Glo luminescence, 24 h. inhibition, % at 20 µM. 330,000 compounds, 1.3% hits. AID 463212;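 active means growth inhibition of the mutant yeast at or above 50%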;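 further: temperature-sensitive mutant grown at 25 °C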
V-ATPase pH: regulators of yeast V-ATPase proton transport | S. cerevisiae, pHLuorin cytosolic pH fluorescence | response, % at 10 µM | 350,000 compounds, 0.37% hits | AID 504577; in the data active means response mostly above about 7.3%, no sharp cut-off; inactive means mostly below about 5.4%; further: actives read high
NLRP3 yeast inh: NALP3 inhibition in yeast. Yeast reconstituted NLRP3/ASC/caspase-1, beta-gal luminescence, 24 h. inhibition, % at 10 µM. 330,000 compounds, 0.39% hits. AID 2825;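 active means inhibition of 50% or more; inactive means inhibition below 50%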
TIM10 inh: inhibits growth of TIM10 yeast strain; 330,000 compounds, 1.4% hits; inhibition, % at 10 µM; S. cerevisiae TIM10 strain growth, BacTiter-Glo luminescence, 24 h;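 active means inhibition of 40% or more at the single tested concentration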;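 further: wild-type TIM10 isogenic control strain grown at permissive 25 °C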
tim10-1 inh: inhibits growth of tim10-1 mutant yeast; inhibition, % at 20 µM; 330,000 compounds, 2.2% hits; S. cerevisiae tim10-1 ts strain growth, BacTiter-Glo, 24 h; AID 463190;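 active means inhibition of at least 40%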;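 further: mutant grown at 25 °C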
NALP1 yeast inh: inhibitors of NALP1 inflammasome in yeast | AID 2071 | S. cerevisiae NALP1/ASC/caspase-1 growth, X-gal OD620, 72 h | inhibition, % at 10 µM | 280,000 compounds, 0.61% hits; in the data active means inhibition mostly above about 24%, no sharp cut-off; inactive means mostly below about 32%
TIM10 conf: TIM10 yeast growth inhibition, confirmed | S. cerevisiae tim10 strain growth, BacTiter-Glo luminescence, 24 h | inhibition, % at 10 µM | shares compounds with TIM10 inh | 4,600 compounds, 63% hits;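 active means inhibition of yeast growth at or above a set limit in either of two replicates at 10 µM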; further: this counterscreen used the strain with wild-type TIM10
Of the large screens only hits and unclear results are named; the others gave an inactive call (follow-up assays come after a bar, where shown).

CC(Sc1nc(N)c2c3c(sc2n1)CSC(C)(C)C3)C(=O)Nc1ccccc1 (stereo not drawn)	TIM10 inh 47 | TIM10 conf inactive
COc1cc(C(=O)OCC(=O)c2cc(C)n(CC3CCCO3)c2C)ccc1OCC(=O)N1CCOCC1 (stereo not drawn)	none (no result: NALP1 yeast inh)
CCCCc1nc(C(N)=O)c2[nH]c(=O)n(-c3ccc(OCC)cc3)c2n1	none
O=C(CN1CCN(c2ccc(F)cc2)CC1)c1ccc(O)cc1O	none
O=C(Cc1ncc(C(F)(F)F)cc1Cl)N1CCN(c2ccc(F)cc2)CC1	none (no result: NALP1 yeast inh)
CSc1ncccc1C(=O)OCC(=O)N1CCc2ccccc21	none (no result: NALP1 yeast inh)
CCn1c(C)cs/c1=N\C(=S)Nc1ccccc1C	TIM10 inh 41 | TIM10 conf inactive
COc1ccc(-c2n[nH]c(=S)n2C2CCCCC2)cc1	TIM10 inh 43.0 | TIM10 conf 32.2
CCCc1c(C(=O)NNc2cccc(Cl)c2)cnn1-c1ccccc1	none
CCN(CCNC(=O)C1CCCN(c2ncnc3c2nc2n3CCCCC2)C1)Cc1ccccc1 (stereo not drawn)	TIM10 inh 71.1 | TIM10 conf inactive
CCC1CCC(NC(=O)Nc2cccc(OC)c2)CC1 (stereo not drawn)	TIM10 inh 45 | TIM10 conf inactive
COc1cccc(CNCc2cc(OC)cc(OC)c2)c1	none
Cc1ccc(C)c(N2CCN(C(=O)C3CCN(S(=O)(=O)c4cccc5nsnc45)CC3)CC2)c1	TIM10 inh 40.4 | TIM10 conf 32.0
CCC1(C)Cc2ccccc2-c2nc(NCCCO)n(-c3ccccc3)c(=O)c21 (stereo not drawn)	none
O=[N+]([O-])c1ccc(N/N=C\c2cccn2-c2ccccc2)nc1	TIM10 inh 43 | TIM10 conf inactive
O=C(N/N=C/c1ccc([N+](=O)[O-])cc1)c1cc(C2CC2)[nH]n1	TIM10 inh 51.3 | TIM10 conf 56.0
CCCN(CCC)CCCNC(=O)c1cc2cc3ccc(OC)cc3nc2o1	TIM10 inh 64.6 | TIM10 conf inactive
Cc1ccc2cc(CN(CC3CCCO3)C(=O)NC3CCCCC3)c(=O)[nH]c2c1C (stereo not drawn)	none
COc1ccc(N2CCC(CNC(=S)Nc3c(C)cc(C)cc3C)C2)cc1 (stereo not drawn)	TIM10 inh 40.1 (no result: NALP1 yeast inh) | TIM10 conf 55.7
CCc1ccc(-c2cc(C(=O)N/N=C/c3c[nH]c4ccccc34)[nH]n2)cc1	none
c1ccc2c(c1)CCc1ccccc1C2=C1CCNCC1	none (no result: NALP1 yeast inh)
C/C(=N\NC1=N[C@H]2CS(=O)(=O)C[C@H]2S1)c1ccccc1	none (no result: NALP1 yeast inh)
COc1ccc(/C(N)=N/OC(=O)Oc2ccccc2)cc1OC	none
Cc1cc(Sc2ncnc(N)c2[N+](=O)[O-])ncn1	TIM10 inh 42 | TIM10 conf inactive
CC1(C)Oc2ccc3ccc(=O)oc3c2/C(=C/NC2CCCCC2)C1=O	TIM10 inh 54 | TIM10 conf 42
COc1ccccc1Nc1nc(N)nc(CN2CCC(C)CC2)n1	none
Nc1nnc(SCc2ccc(F)cc2)s1	none (no result: NALP1 yeast inh)
Cc1c(C)c2ccc(OC(C)C(=O)N3C[C@H]4C[C@@H](C3)c3cccc(=O)n3C4)c(C)c2oc1=O (stereo partly drawn)	TIM10 inh 59.3 | TIM10 conf inactive
CCOc1ccc(N(CCCCO)C(=S)NC(=O)c2ccc(C)c(Br)c2)cc1	none
CCn1c(O)c(/C=C2\C=Nc3ccccc32)sc1=O	TIM10 inh 44.3 | TIM10 conf inactive
COc1ccc(-c2sc3ccccc3c2-c2ccc(OCCN(C)C)cc2)cc1	none (no result: NALP1 yeast inh)
COc1cccc(N2CCN(C(=O)c3ccc4nc(N5CCCCC5)sc4c3)CC2)c1	none
Cc1ccc(C(=O)C(C(=O)/C=C/c2ccccc2)=C2SCCCS2)cc1	TIM10 inh 51.7 | TIM10 conf inactive
O=S(=O)(c1ccc(-c2csc(-c3cccnc3)n2)cc1)N1CCCCC1	TIM10 inh 48.2 | TIM10 conf inactive
O=C(c1ccc(Oc2ccc(C(F)(F)F)cn2)cc1)N1CCN(c2ccccc2)CC1	none
CCc1cccc(NC(=O)C2CCCN2S(=O)(=O)c2ccccc2C(F)(F)F)c1 (stereo not drawn)	none (no result: NALP1 yeast inh)
Cc1ccc2oc(=O)c3cc(C(=O)NCCCN4CCc5ccccc5C4)sc3c2c1	TIM10 inh 55.0 | TIM10 conf inactive
COC(=O)c1ccc(CNS(=O)(=O)c2ccc3ccccc3c2)cc1	none
CCCCC[C@@H]1C=C(C(=O)O)[C@H](c2ccc(OC)c(OC)c2)N1S(=O)(=O)c1ccc(C)cc1	TIM10 inh 97 (no result: NALP1 yeast inh) | TIM10 conf inactive
O=C(CCC(=O)Nc1nnc(C2CCCCC2)s1)NCc1ccccc1	TIM10 inh 54.8 | TIM10 conf inactive
O=C(CCN1C(=O)/C(=C/c2ccccc2F)SC1=S)NC1C=CS(=O)(=O)C1 (stereo not drawn)	none
Cc1nc([N+](=O)[O-])c(Sc2nc3ccccc3n2C)n1Cc1ccccc1	TIM10 inh 40 | TIM10 conf 42
O=C(NN=C1CCCCC1)Nc1ccccc1Cl	none (no result: NALP1 yeast inh)
Cc1ccc(Sc2cnn(-c3ccccc3)c(=O)c2Cl)cc1	TIM10 inh 52 | TIM10 conf 46
COc1ccc(N2CCN(C(=O)c3ccc(Oc4ccc(C(F)(F)F)cn4)cc3)CC2)cc1	TIM10 inh 44 | TIM10 conf 41
COc1ccccc1NC(=O)C(C)OC(=O)C1CCC(C(C)(C)C)CC1 (stereo not drawn)	none (no result: NALP1 yeast inh)
CCCCN1C(=O)N(CCc2ccc(F)cc2)S(=O)(=O)c2cc(C(F)(F)F)ccc21	none (no result: NLRP3 yeast inh, NALP1 yeast inh)
O=C(NC(=S)NNC(=O)c1ccccc1O)c1cccc([N+](=O)[O-])c1	TIM10 inh 41.9 | TIM10 conf 55.8
CCOC(=O)C1CCN(CCC(=O)Nc2ccc(C)c(C)c2)CC1	none
COc1ccc2cc3cc(C(=O)NCCc4ccc(OC)c(OC)c4)oc3nc2c1	TIM10 inh 54.8 | TIM10 conf inactive
CCOc1ccc(C(=O)NCC(=O)OCc2nnc(-c3ccccc3)o2)cc1OCC	TIM10 inh 50.3 (no result: NALP1 yeast inh) | TIM10 conf inactive
COc1ccc(-c2cn3cc(C)ccc3n2)cc1F	TIM10 inh 61.2 | TIM10 conf 57.3
COc1ccc(C(=O)C[n+]2cc(-c3ccc(OC)cc3)n3c2CCCC3)cc1	none
Cc1cc2[nH]c3c(c[n+](C)c4ccccc34)c2cc1C	TIM10 inh 66 | TIM10 conf 59
COc1ccc2c(c1OC)C(=O)OC2C1c2c(cc3c(c2OC)OCO3)CCN1C (stereo not drawn)	none
O=C(/C=C/c1cccc(Br)c1)c1ccc2c(c1)OCO2	none
Cc1c(OC(C)C(=O)N2C[C@H]3C[C@@H](C2)c2cccc(=O)n2C3)ccc2c3c(c(=O)oc12)CCC3 (stereo partly drawn)	none
CCN(CC)c1ccc(C(=S)NC2CCCCC2)cc1	TIM10 inh 45.8 | TIM10 conf inactive
